Measured values from PubChem BioAssay (NCI).
About 83,000 compounds went through this panel and 20% of them were active in at least one assay; those are over-represented in the sample as a whole.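 Treatment: one concentration, 48 hours, 96-well format. Scoring: percent growth, with anything below 10 considered active.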 Values without a mark were called inactive. Active and inactive are the calls of the source.

Tests used:
Experiment in all cases: NCI-60 one-dose screen, 48 h (100 = growth as untreated, 0 = no growth, -100 = all killed)
Settings in all cases: 10 µM unless noted
[1] = tested on: HCT-15 colon
[2] = tested on: HT29 colon
[3] = tested on: SNB-75 CNS
[4] = tested on: SNB-19 CNS
[5] = tested on: U251 CNS
[6] = tested on: PC-3 prostate
[7] = tested on: SK-MEL-5 melanoma
[8] = tested on: UACC-62 melanoma
[9] = tested on: LOX IMVI melanoma
[10] = tested on: SK-MEL-28 melanoma

SMILES | growth [1] | growth [2] | growth [3] | growth [4] | growth [5] | growth [6] | growth [7] | growth [8] | growth [9] | growth [10]
C=CCCCN=C=S | 55.4% | 37.4% | 64.2% | 84.2% | 79.5% | 87% | 95.1% | 63.4% | 53.8% | 83.2%
COC(=O)[C@H](C[C@H](Cc1ccccc1)NC(=O)c1csc([C@@H](C[C@H](C(C)C)N(C)C(=O)[C@@H](NC(=O)[C@H]2CCCCN2C)C(C)C)OC(C)=O)n1)NC(=O)OCc1ccccc1 | 13.6% [8.5 µM] | -2.9% [8.5 µM] (active) | 22.7% [8.5 µM] | 16.3% [8.5 µM] | 14.6% [8.5 µM] | 32.4% [8.5 µM] | -13.3% [8.5 µM] (active) | 23.8% [8.5 µM] | 13.8% [8.5 µM] | -69.7% [8.5 µM] (active)
O=C(c1ccccc1O)c1[nH]c(Cl)c(Cl)c1-n1c(C(=O)c2ccccc2O)cc(Cl)c1Cl | 9.94% (active) | 4.28% (active) | -1.42% (active) | 9.34% (active) | -11.8% (active) | -13.4% (active) | -77.9% (active) | -22% (active) | 10.5% | 14.2%
Clc1cc(N2CC2)nc(N2CC2)n1 | 72.5% | 79.8% | 70.6% | 65.9% | 67.9% | 65.2% | 73.9% | 54.4% | 51.7% | 92.1%
N/C(=N\N=C\c1ccc(-c2ccccc2)cc1)N[N+](=O)[O-] | 31.6% | 14% | -1.49% (active) | 55.3% | 31.1% | 29.8% | 19.8% | 49.4% | 41.9% | 54%
CC12CCC(O)CC1=CCC1C2CCC2(C)C(O)CCC12 (stereo not given) | 105% | 101% | 88% | 86.7% | 105% | 94.1% | 98.2% | 102% | 99.5% | 106%
CC(=O)O[C@H]1CC[C@]2(C)[C@H]3CC[C@]4(C)[C@@H](OC(C)=O)CC[C@H]4[C@@H]3[C@@H](C)[C@]2(O)C1 | 108% | 106% | 92.5% | 111% | 111% | 89.6% | 106% | 98.4% | 96.8% | 117%
CNC(=O)Oc1ccc(C(C)(C)C)cc1OC(=O)NC | 90.5% | 88.8% | 91% | 101% | 92.3% | 94% | 98.9% | 99.6% | 92.4% | 107%
CC[C@H](C)[C@H](NC(=O)[C@H]1CCCCN1C)C(=O)N(C)[C@H](CC(=O)c1nc(C(=O)N[C@@H](Cc2ccccc2)C[C@H](C)C(=O)O)cs1)C(C)C | 99.2% | 78% | 49.3% | 55.5% | 45.9% | 78.3% | 56.1% | 32.2% | 47.2% | 81.3%
COc1cccc(C=NC(Cc2cnc[nH]2)C(=O)O)c1O (stereo not given) | 108% | 100% | 86.3% | 96.1% | 102% | 51.5% | 94.2% | 95.6% | 100% | 103%
CC[C@H](C)[C@H](NC(=O)[C@H]1CCCCN1C)C(=O)N(C)[C@H](CCc1nc(C(=O)N[C@@H](Cc2ccccc2)C[C@H](C)C(=O)OC)cs1)C(C)C | 12.3% | -3.3% (active) | 56.3% | 35.2% | 10.2% | 24.3% | -22.1% (active) | 41.5% | 24% | 65.6%
N#C[S-].[Au+].c1ccc(CN2[CH-]N(Cc3ccccc3)C(c3ccccc3)=C2c2ccccc2)cc1 | 13.8% | 7.04% (active) | 43.6% | 16.1% | 5.57% (active) | 7.2% (active) | -36.5% (active) | 3.87% (active) | 7.61% (active) | 20.8%
CCOC(=O)N[C@H]1CCc2c(Br)c(OC)c(OC)c(OC)c2-c2ccc(SC)c(=O)cc21 | 8.88% (active) | 13.1% | 17.2% | 28.7% | 19.7% | 24.2% | -23.4% (active) | 38.7% | 9.29% (active) | 56.8%
O=C1NC(=O)C(=Cc2cccn2CCCCCn2c3ccccc3c(=O)c3ccccc32)C(=O)N1 | 92.8% | 103% | 101% | 101% | 96.8% | 91% | 98.6% | 90.7% | 95.3% | 111%
CCCCCCCCC(CO)NCCc1ccccc1 (stereo not given) | 102% | 73.6% | 108% | 102% | 93.3% | 73.5% | 101% | 98.5% | 103% | 108%
CC(C)COC(C[N+](=O)[O-])C(Cl)(Cl)Cl (stereo not given) | 105% | 106% | 90.4% | 106% | 95.7% | 91% | 112% | 101% | 103% | 99.4%
CC12CC(=O)C3(SC#N)C(CCC4=CC(=O)CCC43C)C1CCC2=O (stereo not given) | 34.5% | 64.2% | 93.6% | 96% | 101% | 104% | 101% | 89.3% | 80.8% | 94.7%
CCCCN(CCCC)P(=O)(Oc1ccccc1)Oc1ccccc1 | 68.1% | 39.1% | 50.9% | 60.1% | 53.1% | 38.6% | 67% | 60.1% | 67.7% | 94.1%
COc1ccc(Nc2ccnc3cc(Cl)ccc23)cc1CN(CCCl)CCCl | -12.1% (active) | 1.34% (active) | -10.8% (active) | -0.124% (active) | -11% (active) | -4.22% (active) | -88.4% (active) | -87% (active) | -51.6% (active) | -38.3% (active)
Clc1ccc2nnnn2n1 | 24.7% | 12.9% | 80.3% | 91.7% | 34.4% | 25.7% | 30.2% | 45.4% | 16.3% | 51.9%
CC(=O)O[C@H](C[C@H](C(C)C)N(C)C(=O)[C@@H](NC(=O)[C@H]1CCCCN1C)C(C)C)c1nc(C(=O)N[C@@H](Cc2ccccc2)C[C@H](C)C(=O)O)c(C)s1 | 16.5% | 3.99% (active) | 49.6% | 38.5% | 8.94% (active) | 21.3% | -33.1% (active) | 48.1% | 26.6% | 62.7%
CC[C@H](C)[C@@H]([C@@H](CC(=O)N1CCC[C@H]1[C@H](OC)[C@@H](C)C(=O)N[C@H](C)[C@@H](O)c1ccccc1)OC)N(C)C(=O)[C@@H](NC(=O)[C@@H](NC)C(C)C)C(C)C | 17.2% | 3.65% (active) | 39% | 45.4% | 6.43% (active) | 29.1% | -37.6% (active) | 47.3% | 19.6% | 63.5%
CN1CC(CNC(=O)OCc2ccccc2)CC2c3cccc4c3c(cn4C)CC21 (stereo not given) | 8.29% (active) | 5.34% (active) | 20.6% | 57.8% | 13.6% | 40% | -97.8% (active) | 5.67% (active) | -37.4% (active) | -41.1% (active)
COc1cc2c(cc1OCc1ccccc1)C(CC(C)C)=[N+](C)CC2 | 99.4% | 63.3% | 64.9% | 69% | 49.1% | 62.8% | 75.9% | 81.9% | 91.1% | 95.1%
CCOP(=O)(Cc1ccc(C#N)cc1)OCC | 108% | 92.2% | 106% | 97.3% | 95.6% | 84.7% | 104% | 94.1% | 98.3% | 107%
CCCCN1CCCC[C@@H]1C(=O)N[C@H](C(=O)N(C)[C@H](CCc1nc(C(=O)N[C@@H](Cc2ccccc2)C[C@H](C)C(=O)OC)cs1)C(C)C)[C@@H](C)CC | 41.4% | 35.2% | 70.3% | 62.5% | 58.3% | 40.8% | 34.8% | 47% | 78.2% | 81.1%
